From PubChem BioAssay AID720518 (National Center for Advancing Translational Sciences (NCATS), 2013)
Records with an inconclusive call do not appear. Entries that show only a call come without a potency. Activity calls are given as the source filed them. Calls come from the whole dose curve.

test: qHTS for Inhibitors of Cell Surface uPA Generation: Wild-type Protective Antigen (WT-PrAg) Counterscreen for Cherry-picked Compounds; settings: cells, WT protective antigen toxicity counterscreen; series mostly up to 115 µM

Row | SMILES | Potency
1 | COc1ccc(C)cc1NC(=O)CSCc1cc(=O)n2c(C)csc2n1 | inactive
2 | Cc1ccc(NC(=O)CS(=O)Cc2nc(-c3ccc(C)cc3)oc2C)cc1 (stereo not drawn) | inactive
3 | CCCn1nnc(NC(=S)NC(=O)c2ccccc2OC)n1 | inactive
4 | C/C=C/C(=O)Nc1cccc(C2=NOC3(C2)C[C@@H](C(N)=O)N(C(=O)c2cc([N+](=O)[O-])cc([N+](=O)[O-])c2C)C3)c1 (stereo partly drawn) | inactive
5 | C[C@H](CO)N1C[C@H](C)[C@@H](CN(C)C(=O)Nc2ccccc2)Oc2ccc(NC(=O)Cn3cnnn3)cc2C1=O | inactive
6 | CC(NC(=O)NC1CCCCC1)C(c1cccs1)N1CCN(C)CC1 (stereo not drawn) | inactive
7 | Cc1nn(-c2ccc(F)cc2)c(C)c1NS(=O)(=O)c1ccc(Cl)cc1 | inactive
8 | Cc1ccc2cc(C=O)c(Cl)nc2c1 | inactive
9 | N#Cc1ccccc1Sc1ccccc1C(=O)Nc1ccc(Br)cc1 | inactive
10 | CCc1ccc(S(=O)(=O)NCCc2cn3cccc(C)c3n2)s1 | inactive
11 | Cc1cc(-c2ccccc2)nc(N/N=C/c2ccc(N(C)C)cc2)n1 | inactive
12 | CC(=O)NS(=O)(=O)c1ccc(NC(=O)c2cccc(OCc3c(C)noc3C)c2)cc1 | inactive
13 | Cc1ncc(CN2CCCC(C(=O)c3cccc(OC(C)C)c3)C2)s1 (stereo not drawn) | inactive
14 | C[C@H](CO)N1C[C@H](C)[C@@H](CN(C)C(=O)Nc2ccccc2)Oc2c(NS(=O)(=O)c3ccccc3)cccc2C1=O | inactive
15 | O=C(/C=C/c1cccc(F)c1)Nc1cc(S(=O)(=O)N2CCOCC2)ccc1Cl | inactive
16 | CCOC(=O)N1CCN(C(=O)c2ccc3c(c2)sc2nc(-c4ccc(OC)cc4)cn23)CC1 | inactive
17 | COc1cc(/C=N/NC(=O)c2ccncc2)ccc1O | inactive
18 | COC(=O)c1ccc(CN2CCCC(CNC(=O)Cc3ccc(OC)cc3)C2)cc1 (stereo not drawn) | inactive
19 | CCOCc1nnc(NC(=O)C2CCN(C(=O)C3CC(=O)N(c4ccc(C)cc4)C3)CC2)s1 (stereo not drawn) | inactive
20 | CCOC(=O)C1=C(C)N(Cc2ccccc2)C(=O)NC1c1ccc(OC)cc1 (stereo not drawn) | inactive
21 | COc1ccc(OC)c(S(=O)(=O)N2CCC(NC(=O)c3ccccc3)CC2)c1 | inactive
22 | Cc1cccc(CNc2ccc(C(CC(N)=O)NC(=O)c3cccc(Br)c3)cc2[N+](=O)[O-])c1 (stereo not drawn) | inactive
23 | Cc1ccc(C23CC4CC(CC(C(=O)NN)(C4)C2)C3)cc1 | inactive
